Bioassay records from PubChem.
ALDH1A1 block: qHTS Assay for Inhibitors of Aldehyde Dehydrogenase 1 (ALDH1A1); Potency, µM (series often up to 75.3 µM), for inactives: at the highest dose activity, negative = inhibition, most hits filed as inhibitors; Aldehyde dehydrogenase 1A1 (Homo sapiens), P00352; 220,000 compounds, 7.3% hits; Purified ALDH1A1, NADH fluorescence, propionaldehyde substrate; AID 1030, 2008; active = well fitted inhibition curve with a large enough effect, not every such curve was filed as active; inconclusive = small, poorly fitted or top-dose-only effect, or another doubt; inactive = no such curve, though single readings can be large or run the other way;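 note: plate controls were no enzyme wells and a reference inhibitor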
Target sequence (P00352 whole entry, looked up): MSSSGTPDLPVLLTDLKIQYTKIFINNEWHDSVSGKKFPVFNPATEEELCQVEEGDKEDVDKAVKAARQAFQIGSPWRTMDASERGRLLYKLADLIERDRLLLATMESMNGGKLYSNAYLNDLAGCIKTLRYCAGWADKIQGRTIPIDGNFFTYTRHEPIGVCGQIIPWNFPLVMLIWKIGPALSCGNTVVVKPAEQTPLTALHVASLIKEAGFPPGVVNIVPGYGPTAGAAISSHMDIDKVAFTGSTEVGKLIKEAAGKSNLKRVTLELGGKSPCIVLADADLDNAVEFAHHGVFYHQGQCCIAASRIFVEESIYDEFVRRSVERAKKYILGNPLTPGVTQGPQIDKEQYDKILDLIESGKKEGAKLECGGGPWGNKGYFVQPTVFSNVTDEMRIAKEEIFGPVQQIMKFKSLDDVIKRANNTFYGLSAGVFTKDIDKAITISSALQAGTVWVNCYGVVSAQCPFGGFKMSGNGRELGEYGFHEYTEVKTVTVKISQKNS
LMNA splice mod: qHTS Assay for Modulators of Lamin A Splicing. 200,000 compounds, 0.01% hits. HeLa LMNA splicing GFP/RFP minigene ratio, 48 h. AID 1487, 2009. Potency, µM (doses to about 46.1 µM), inactives show top-dose ratio change, negative = inhibition, usual class: inhibitors; active = well fitted inhibition curve with a large enough effect in the signal ratio, with a control signal flat, not every such curve was filed as active; inconclusive = small, poorly fitted or top-dose-only effect, or effect the other way, or a change in a side signal; the % refers to the signal ratio; note: % is set by controls: 0 for no effect and ±100 for the full control effect
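S3 HeLa cells stably expressing lamin A-EGFP splicing minigene plus DsRed2, 600 cells/well, 48 h compound exposure at 37C. Laser-scanning cytometry; analysed as GFP (500-530 nm)/RFP (575-640 nm) total intensity ratio; 0.5% DMSO vehicle.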
HTT aggregate: qHTS Multiplex Assay to Identify Dual Action Probes in a Cell Model of Huntington: Aggregate Formation (GFP). PC12 HttQ103-GFP aggregates, Acumen cytometry, 40 h. Potency, µM (top dose mostly 46.1 µM), for inactives: at the top dose activity change, negative = inhibition, most hits filed as inhibitors. 220,000 compounds, 1.1% hits. AID 1688, 2009; note: % is set by controls: 0 for no effect and ±100 for the full control effect; nearly all actives have a fitted effect of over 60% in size
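Quantitative HTS on tebufenozide-induced (100 nM) PC12 cells stably expressing polyQ103 Huntingtin exon 1–GFP. Reduction of bright GFP aggregates, detected by laser scanning cytometry after lysis, identified actives across the titration.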
HTT cytoprotect: qHTS Multiplex Assay to Identify Dual Action Probes in a Cell Model of Huntington: Cytoprotection (ATP). PC12 HTT-Q103 induced, cytoprotection, ATP luminescence, 40 h. Potency, µM (doses to about 56.4 µM), without a hit: cytoprotection (ATP increase), usual class: activators. 230,000 compounds, 0.14% hits. AID 1471, 2008; note: % of control where 0% means no effect; nearly all actives have a fitted effect of over 45% in size
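Compounds added alongside 100 nM tebufenozide, which induces toxic Q103 huntingtin exon 1-GFP in stable PC12 cells; surviving cells quantified by luminescent ATP measurement. Medium: phenol red-free DMEM, 5% equine and 5% calf serum.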
HPGD block: qHTS Assay for Inhibitors of HPGD (15-Hydroxyprostaglandin Dehydrogenase); Potency, µM, for the others: at the top dose activity change, negative = inhibition, usual class: inhibitors; 15-hydroxyprostaglandin dehydrogenase [NAD(+)] (Homo sapiens), P15428; purified HPGD, NADH fluorescence kinetic, PGE2 substrate; 150,000 compounds, 4.3% hits; active = well fitted inhibition curve with a large enough effect, not every such curve was filed as active; inconclusive = small, poorly fitted or top-dose-only effect, or another doubt; inactive = no such curve, though single readings can be large or run the other way; note: % is set by controls: 0 for no effect and ±100 for the full control effect
Target sequence (P15428 whole entry, looked up): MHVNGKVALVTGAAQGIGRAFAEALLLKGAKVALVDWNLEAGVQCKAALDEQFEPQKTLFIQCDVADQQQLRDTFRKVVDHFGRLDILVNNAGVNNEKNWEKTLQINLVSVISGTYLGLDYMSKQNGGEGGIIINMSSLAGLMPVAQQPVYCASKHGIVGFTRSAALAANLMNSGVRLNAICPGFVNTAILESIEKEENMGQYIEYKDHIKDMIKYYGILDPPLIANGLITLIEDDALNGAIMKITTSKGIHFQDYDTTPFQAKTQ
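NADH formation kinetics: reaction with 30 uM PGE2 and 1 mM NAD+ (final), 20 nM enzyme, Tris-HCl pH 8 with Tween 20, after 15 min compound preincubation at room temperature. Fluorescence change, last versus first of five reads.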
KinaseGlo FLuc: Counterscreen for Luciferase (Kinase-Glo TM) Inhibition; Kinase-Glo luciferase, ATP luminescence, 8 min; Potency, µM (top dose mostly 38.3 µM), for the others: top-dose activity change, negative = inhibition, most hits filed as inhibitors; AID 1379, 2008; 200,000 compounds, 0.28% hits; note: % is set by controls: 0 for no effect and ±100 for the full control effect; nearly all actives have a fitted effect of over 60% in size
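Compounds were added to a substrate mix at pH 7.2 (50 mM imidazole, 10 uM ATP, within the enzyme's linear range), followed by Kinase-Glo detection reagent; luminescence was measured after 8 minutes at ambient temperature.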
Active calls of the source: *; ! = a repeat was not active; [ ] = another dose, or the depositor's remark. The list is not random: actives were taken first. Their share in the collection is about 9%. Unless noted, calls come from the whole dose curve; as a rule, active = well fitted curve in the direction sought with a large enough effect; inconclusive = small, poorly fitted or top-dose-only effect, or another doubt; inactive = no such curve, though single readings can be large; an effect the other way counts as inactive or inconclusive. Potency is the fitted concentration of half-maximal effect.

Results for CNC(=S)N1CCN(C(c2ccccc2)c2ccccc2)CC1 ?
ALDH1A1 block: 2µM*; LMNA splice mod: inconclusive; HTT aggregate: 0.0%[9.22 µM]; HTT cytoprotect: 14.2%[10 µM]; KinaseGlo FLuc: 0.3%

What do the screens show for `O=C1CCCC/C1=C\Nc1ccc(Cl)cn1`?
ALDH1A1 block: inconclusive; LMNA splice mod: 9.6%; HTT aggregate: 4.1%; HTT cytoprotect: -16.5%[10 µM]; HPGD block: -18.2%; KinaseGlo FLuc: -8.4%

What do the screens show for `Cn1c(NC(=O)c2cccs2)c(-c2cccs2)c(=O)c2ccccc21`?
ALDH1A1 block: 3.2%; LMNA splice mod: -3.7%; HTT aggregate: -11.1%; HTT cytoprotect: 1.6%; HPGD block: -4.9%; KinaseGlo FLuc: -0.8%

How did NC(=O)c1c(NC(=O)C2CCCO2)sc2c1CCCCC2 (configuration not stated) do in these assays?
ALDH1A1 block: 20µM*; LMNA splice mod: 3.1%; HTT aggregate: -8.6%; HTT cytoprotect: 1.7%[0.074 µM]; HPGD block: inconclusive; KinaseGlo FLuc: -0.8%

Results for COc1ccc(C(C)(C)C)cc1NC(=O)Nc1ccc2c(c1)OCO2 ?
ALDH1A1 block: 5.3%; LMNA splice mod: inconclusive; HTT aggregate: 17.8µM*; HTT cytoprotect: 11.6%[10 µM]; HPGD block: -13.0%; KinaseGlo FLuc: 3.2%

How did O=C(COC(=O)c1cc(S(=O)(=O)NCc2ccccc2)ccc1O)c1cc2ccccc2o1 do in these assays?
HTT aggregate: 15.4%[9.22 µM]; HTT cytoprotect: 21.6%[10 µM]

What do the screens show for `CC(C)=CC(=O)OCc1cc([N+](=O)[O-])cc2c1OCOC2`?
ALDH1A1 block: inconclusive; HTT aggregate: -5.2%; HTT cytoprotect: -15.8%; KinaseGlo FLuc: -1.6%

Results for CCOC(=O)c1sc(-c2ccc(C)cc2)c(C#N)c1C ?
ALDH1A1 block: inconclusive; LMNA splice mod: 7.5%; HTT aggregate: 10.5%; HTT cytoprotect: -32.7%[10 µM]; HPGD block: inconclusive; KinaseGlo FLuc: -2.9%

Results for Cc1ccc(C)c(S(=O)(=O)Nc2ccc3scnc3c2)c1 ?
ALDH1A1 block: 1.78µM*; LMNA splice mod: -22.0%; HTT aggregate: -21.7%; HTT cytoprotect: -58.1%; HPGD block: -16.9%; KinaseGlo FLuc: 0.1%

Results for CC(C)C(OC(=O)c1nsc(Cl)c1Cl)C(=O)NC(C)(C)C (configuration not stated) ?
ALDH1A1 block: 12.8%; HTT aggregate: -21.8%; HTT cytoprotect: -9.2%; KinaseGlo FLuc: 9.0%

Results for COC(=O)c1ccc2c(=O)n(-c3ccccc3F)c(=S)[nH]c2c1 ?
ALDH1A1 block: 15.8µM*; HTT aggregate: -13.0%; HTT cytoprotect: 21.9%; KinaseGlo FLuc: 1.3%

What do the screens show for `C=CCNC(=S)N1CCN(Cc2ccccc2)CC1`?
ALDH1A1 block: 14.1µM*; LMNA splice mod: 3.6%[46 µM]; HTT aggregate: -4.3%[9.22 µM]; HTT cytoprotect: 1.7%[10 µM]; KinaseGlo FLuc: -2.1%

Results for COc1ccc(C(=O)O/N=C(/C)c2cccs2)cc1 ?
ALDH1A1 block: -1.7%; LMNA splice mod: 5.7%; HTT aggregate: -5.8%; HTT cytoprotect: -19.5%; HPGD block: -9.2%; KinaseGlo FLuc: 12.6µM*

What do the screens show for `CC(=O)CSc1nc2cc3c(cc2cc1C#N)OCCO3`?
ALDH1A1 block: inconclusive; LMNA splice mod: inconclusive; HTT aggregate: -8.9%; HTT cytoprotect: -188.1%; KinaseGlo FLuc: 4.47µM*

Results for COc1cccc(NC(=O)CN(C)CC(=O)Nc2ccc(C)cc2Cl)c1 ?
ALDH1A1 block: 11.2µM*; LMNA splice mod: -17.1%[46 µM]; HTT aggregate: 13.9%; HTT cytoprotect: 8.5%[10 µM]; KinaseGlo FLuc: 4.3%

Results for C/C(=N/NC(=O)CN1CCN(S(=O)(=O)c2ccc(C)cc2)CC1)c1cccc(O)c1 ?
HTT aggregate: 0.3%[9.22 µM]; HTT cytoprotect: 22.7%[10 µM]

What do the screens show for `O=C1CCc2cc(OCCCCc3nnnn3C3CCCCC3)ccc2N1`?
ALDH1A1 block: 25.1µM*!; LMNA splice mod: inconclusive; HTT aggregate: 17.4%; HTT cytoprotect: -6.5%; HPGD block: -28.3%; KinaseGlo FLuc: -0.9%

How did CC(=O)c1cccc(S(=O)(=O)NCC(c2ccco2)N2CCCCC2)c1 (configuration not stated) do in these assays?
ALDH1A1 block: 11.2µM*; LMNA splice mod: -1.7%; HTT aggregate: -18.1%; HTT cytoprotect: -39.8%; HPGD block: -16.7%; KinaseGlo FLuc: 2.9%

What do the screens show for `Cc1ccc(-c2nn(-c3ccccc3)cc2/C=C2\SC(=S)N(CC(=O)O)C2=O)cc1`?
HTT aggregate: 23.8%[9.22 µM]; HTT cytoprotect: 24.9%[10 µM]

Results for O=[N+]([O-])c1ccccc1Oc1ccccc1Cl ?
ALDH1A1 block: 10.2%; LMNA splice mod: 1.5%; HTT aggregate: -10.0%; HTT cytoprotect: -11.0%[10 µM]; HPGD block: 31.6µM*; KinaseGlo FLuc: 2.1%

How did COc1ccc(OC)c(N/C(C)=C/C(=O)c2ccc(Br)cc2)c1 do in these assays?
ALDH1A1 block: -12.0%; LMNA splice mod: inconclusive; HTT aggregate: inconclusive; HTT cytoprotect: inconclusive; KinaseGlo FLuc: 1.0%

How did CCOc1ccc2[nH]cc(S(=O)(=O)c3ccc(C)cc3)c(=O)c2c1 do in these assays?
ALDH1A1 block: -5.3%; HTT aggregate: -8.4%; HTT cytoprotect: -36.8%; KinaseGlo FLuc: 4.6%

What do the screens show for `CCS(=O)(=O)NCCc1csc(-c2cccnc2)n1`?
ALDH1A1 block: 9.6%; LMNA splice mod: -7.2%; HTT aggregate: -13.3%; HTT cytoprotect: 8.6%[10 µM]; HPGD block: -12.1%; KinaseGlo FLuc: 3.3%

What do the screens show for `O=C(CN1CCOCC1)Nc1ccc(OCc2ccccc2)cc1`?
ALDH1A1 block: 12.6µM*; LMNA splice mod: 21.1%; HTT aggregate: -7.2%; HTT cytoprotect: -14.9%[10 µM]; HPGD block: -15.0%; KinaseGlo FLuc: -1.8%

How did COc1cc(OC)c(N(C)S(=O)(=O)c2cccc(C(=O)NC(C)C3CC4CCC3C4)c2)cc1Cl (configuration not stated) do in these assays?
HTT aggregate: -5.8%[9.22 µM]; HTT cytoprotect: 7.5%[10 µM]
